# Test results from paper PMC5540273 (PLoS ONE, 2017).
# Like-named read-outs stand apart in the source and are kept apart here.
# Tests used:
# [1] = system: JAK1(JH2domain-pseudokinase); settings: concentration: 1 μM, replicates: in singlicate; n = 1
# [2] = system: JAK2(JH1domain-catalytic); settings: concentration: 1 μM, replicates: in singlicate; n = 1
# [3] = system: JAK3(JH1domain-catalytic); settings: concentration: 1 μM, replicates: in singlicate; n = 1
# [4] = system: T1, JNK1; settings: concentration: 1 μM, replicates: in singlicate; n = 1
# T1 construct: gene MAPK8
# [5] = system: T2, JNK2; settings: concentration: 1 μM, replicates: in singlicate; n = 1
# T2 construct: gene MAPK9
# [6] = system: T3, JNK3; settings: concentration: 1 μM, replicates: in singlicate; n = 1
# T3 construct: gene MAPK10
# [7] = system: KIT-autoinhibited; settings: concentration: 1 μM, replicates: in singlicate; n = 1
# [8] = system: KIT; settings: concentration: 1 μM, replicates: in singlicate; n = 1
# [9] = system: LATS1; settings: concentration: 1 μM, replicates: in singlicate; n = 1
# [10] = system: LATS2; settings: concentration: 1 μM, replicates: in singlicate; n = 1
# [11] = system: LCK; settings: concentration: 1 μM, replicates: in singlicate; n = 1
# [12] = system: LIMK1; settings: concentration: 1 μM, replicates: in singlicate; n = 1
# [13] = system: LIMK2; settings: concentration: 1 μM, replicates: in singlicate; n = 1
# [14] = system: T4, LKB1; settings: concentration: 1 μM, replicates: in singlicate; n = 1
# T4 construct: gene STK11
# [15] = system: T5, LOK; settings: concentration: 1 μM, replicates: in singlicate; n = 1
# T5 construct: gene STK10
# [16] = system: LRRK2; settings: n = 1
# [17] = system: LTK; settings: concentration: 1 μM, replicates: in singlicate; n = 1
# [18] = system: LYN; settings: concentration: 1 μM, replicates: in singlicate; n = 1
# [19] = system: T6, LZK; settings: concentration: 1 μM, replicates: in singlicate; n = 1
# T6 construct: gene MAP3K13
# [20] = system: MAK; settings: concentration: 1 μM, replicates: in singlicate; n = 1
# [21] = concentration: 1 μM, replicates: in singlicate
# 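Note: KINOMEscan kinase panel screen.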
structure (smiles),measurement,setting,value
Cl.Cl.NCC(NC(=O)c1cc(-c2cccnc2)c(-c2ccnc3[nH]ccc23)s1)c1ccccc1 (centres unmarked) [GSK1323434],%Inh,[1],0%
same,%Inh,[2],31%
same,%Inh,[3],79%
same,%Inh,[4],44%
same,%Inh,[5],61%
same,%Inh,[6],41%
same,%Inh,[7],0%
same,%Inh,[8],19%
same,%Inh,[9],0%
same,%Inh,[10],11%
same,%Inh,[11],33%
same,%Inh,[12],0%
same,%Inh,[13],0%
same,%Inh,[14],22%
same,%Inh,[15],0%
same,%Inh,[16]; [21],0%
same,%Inh,[17],0%
same,%Inh,[18],0%
same,%Inh,[19],77%
same,%Inh,[20],21%
CN(c1ccc2c(c1)nc(NCc1ccccc1)n2C)c1ccnc(Nc2ccc(CS(C)(=O)=O)cc2)n1.Cl [GW811603],%Inh,[1],0%
same,%Inh,[2],60%
same,%Inh,[3],99.2%
same,%Inh,[4],65%
same,%Inh,[5],40%
same,%Inh,[6],47%
same,%Inh,[7],80%
same,%Inh,[8],100%
same,%Inh,[9],0%
same,%Inh,[10],0%
same,%Inh,[11],59%
same,%Inh,[12],1%
same,%Inh,[13],0%
same,%Inh,[14],0%
same,%Inh,[15],99.5%
same,%Inh,[16]; [21],0%
same,%Inh,[17],37%
same,%Inh,[18],52%
same,%Inh,[19],0%
same,%Inh,[20],33%
Cc1ccc(C)c(NC(=O)Nc2ccc(C)c(-c3ccc(C(=O)Nc4ccncc4)cc3)c2)c1 [GSK1398473],%Inh,[1],0%
same,%Inh,[2],0%
same,%Inh,[3],0%
same,%Inh,[4],15%
same,%Inh,[5],14%
same,%Inh,[6],6%
same,%Inh,[7],0%
same,%Inh,[8],99.9%
same,%Inh,[9],3%
same,%Inh,[10],0%
same,%Inh,[11],47%
same,%Inh,[12],25%
same,%Inh,[13],2%
same,%Inh,[14],0%
same,%Inh,[15],0%
same,%Inh,[16]; [21],0%
same,%Inh,[17],0%
same,%Inh,[18],17%
same,%Inh,[19],0%
same,%Inh,[20],65%
COc1cccc(CC(=O)N2CCc3cc(-c4cn(C)c5ncnc(N)c45)ccc32)c1 [GSK2608899],%Inh,[1],0%
same,%Inh,[2],0%
same,%Inh,[3],0%
same,%Inh,[4],4%
same,%Inh,[5],16%
same,%Inh,[6],3%
same,%Inh,[7],11%
same,%Inh,[8],100%
same,%Inh,[9],0%
same,%Inh,[10],10%
same,%Inh,[11],34%
same,%Inh,[12],0%
same,%Inh,[13],35%
same,%Inh,[14],4%
same,%Inh,[15],98.5%
same,%Inh,[16]; [21],0%
same,%Inh,[17],36%
same,%Inh,[18],22%
same,%Inh,[19],0%
same,%Inh,[20],2%
Cc1ccc(NC(=O)c2ccc(Cl)c(Cl)c2)cc1-c1ccc(C(=O)Nc2ccncc2)cc1 [GSK1398460],%Inh,[1],0%
same,%Inh,[2],0%
same,%Inh,[3],0%
same,%Inh,[4],11%
same,%Inh,[5],4%
same,%Inh,[6],0%
same,%Inh,[7],9%
same,%Inh,[8],100%
same,%Inh,[9],0%
same,%Inh,[10],3%
same,%Inh,[11],91.9%
same,%Inh,[12],19%
same,%Inh,[13],0%
same,%Inh,[14],0%
same,%Inh,[15],0%
same,%Inh,[16]; [21],0%
same,%Inh,[17],11%
same,%Inh,[18],83%
same,%Inh,[19],0%
same,%Inh,[20],100%
COc1cc(Nc2nccc(N3CCC(NC(=O)Nc4ccc5c(c4)OCO5)C3)n2)cc(OC)c1OC (centres unmarked) [GSK1379766],%Inh,[1],47%
same,%Inh,[2],89%
same,%Inh,[3],0%
same,%Inh,[4],34%
same,%Inh,[5],0%
same,%Inh,[6],35%
same,%Inh,[7],5%
same,%Inh,[8],66%
same,%Inh,[9],0%
same,%Inh,[10],12%
same,%Inh,[11],32%
same,%Inh,[12],40%
same,%Inh,[13],13%
same,%Inh,[14],0%
same,%Inh,[15],0%
same,%Inh,[16]; [21],0%
same,%Inh,[17],74%
same,%Inh,[18],3%
same,%Inh,[19],24%
same,%Inh,[20],3%
Nc1ncc(-c2ccc3nccc(-c4ccncc4)c3c2)cc1S(=O)(=O)N1CCCCC1 [GSK1693850],%Inh,[1],14%
same,%Inh,[2],0%
same,%Inh,[3],0%
same,%Inh,[4],35%
same,%Inh,[5],18%
same,%Inh,[6],29%
same,%Inh,[7],0%
same,%Inh,[8],44%
same,%Inh,[9],21%
same,%Inh,[10],0%
same,%Inh,[11],24%
same,%Inh,[12],0%
same,%Inh,[13],22%
same,%Inh,[14],0%
same,%Inh,[15],7%
same,%Inh,[16]; [21],0%
same,%Inh,[17],6%
same,%Inh,[18],16%
same,%Inh,[19],0%
same,%Inh,[20],16%
CC(=O)Nc1cn2nc(Oc3cccc(NC(=O)c4cccc(C(F)(F)F)c4)c3)ccc2n1,%Inh,[1],5%
same,%Inh,[2],0%
same,%Inh,[3],0%
same,%Inh,[4],26%
same,%Inh,[5],0%
same,%Inh,[6],0%
same,%Inh,[7],87%
same,%Inh,[8],100%
same,%Inh,[9],5%
same,%Inh,[10],0%
same,%Inh,[11],99.5%
same,%Inh,[12],0%
same,%Inh,[13],14%
same,%Inh,[14],0%
same,%Inh,[15],90.1%
same,%Inh,[16]; [21],8%
same,%Inh,[17],0%
same,%Inh,[18],97.9%
same,%Inh,[19],0%
same,%Inh,[20],0%
COc1ccc(C)c(Nc2ccnc(Nc3ccc(-c4cnc[nH]4)cc3)n2)c1.Cl [GW784041],%Inh,[1],76%
same,%Inh,[2],14%
same,%Inh,[3],0%
same,%Inh,[4],14%
same,%Inh,[5],0%
same,%Inh,[6],0%
same,%Inh,[7],0%
same,%Inh,[8],70%
same,%Inh,[9],12%
same,%Inh,[10],0%
same,%Inh,[11],75%
same,%Inh,[12],31%
same,%Inh,[13],16%
same,%Inh,[14],0%
same,%Inh,[15],57%
same,%Inh,[16]; [21],0%
same,%Inh,[17],42%
same,%Inh,[18],30%
same,%Inh,[19],0%
same,%Inh,[20],0%
CN(C)c1ncnc2nc[nH]c12 [SKF-31736],%Inh,[1],34%
same,%Inh,[2],0%
same,%Inh,[3],30%
same,%Inh,[4],23%
same,%Inh,[5],0%
same,%Inh,[6],0%
same,%Inh,[7],19%
same,%Inh,[8],0%
same,%Inh,[9],0%
same,%Inh,[10],0%
same,%Inh,[11],0%
same,%Inh,[12],0%
same,%Inh,[13],0%
same,%Inh,[14],0%
same,%Inh,[15],2%
same,%Inh,[16]; 1 µM,0%
same,%Inh,[17],0%
same,%Inh,[18],0%
same,%Inh,[19],8%
same,%Inh,[20],0%
